# In PubChem BioAssay AID1159580 (chemical genetic matrix, 2015):
# The campaign covered roughly 5,500 compounds. About 2,000 (36%) were called active. About 18% were inconclusive and are not listed. The list shows a part of the results. Values without a mark were called inactive. No stated cut-off is given here; in the data, active means normalized growth mostly below about 0.91 (no sharp cut-off); inconclusive means no clear call, values can overlap the other calls; inactive means mostly above about 0.92.
# Assay: chemical genetic growth profiling, strain panel (AID 1159580);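 further: tested at 20 µM; growth read once vehicle control cultures reached saturation at 30 °C; 1 = growth at the plate median or of vehicle wells; lower values mean less growth of the strain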
# Settings: S. cerevisiae deletion strains, growth OD
# [1] = locus YDL101C, strain DUN1, hits give low values
# [2] = locus YHR030C, strain SLT2, hits give low values
compound,measurement,setting,value
O=C1CC(c2ccccc2)=NO1,normalized growth,"locus YAL013W, strain DEP1, hits give low values",0.683 (active)
same,normalized growth,"locus YBR229C, strain ROT2, hits give low values",0.336 (active)
same,normalized growth,[1],0.395 (active)
same,normalized growth,"locus YEL061C, strain CIN8, hits give low values",0.862 (active)
same,normalized growth,"locus YGR078C, strain PAC10, hits give low values",0.174 (active)
same,normalized growth,[2],0.615 (active)
same,normalized growth,"locus YHR087W, strain rtc3, hits give low values",0.419 (active)
same,normalized growth,"locus YJL187C, strain SWE1, hits give low values",0.298 (active)
same,normalized growth,"locus YJR043C, strain POL32, hits give low values",0.566 (active)
same,normalized growth,"locus YJR075W, strain HOC1, hits give low values",0.3 (active)
same,normalized growth,"locus YKL190W, strain CNB1, hits give low values",0.987
same,normalized growth,"locus YLR039C, strain RIC1, hits give low values",1.11
same,normalized growth,"locus YLR058C, strain SHM2 (second series), hits give low values",0.431 (active)
same,normalized growth,"locus YLR085C, strain ARP6, hits give low values",0.432 (active)
same,normalized growth,"locus YLR262C, strain YPT6, hits give low values",1.08
same,normalized growth,"locus YML094W, strain GIM5, hits give low values",0.743 (active)
same,normalized growth,"locus YMR219W, strain ESC1, hits give low values",0.26 (active)
same,normalized growth,"locus YMR307W, strain GAS1, hits give low values",0.511 (active)
same,normalized growth,"locus YNL153C, strain GIM3, hits give low values",0.0697 (active)
same,normalized growth,"locus YNL298W, strain CLA4 (second series), hits give low values",0.797 (active)
same,normalized growth,"locus YNL322C, strain KRE1, hits give low values",0.737 (active)
same,normalized growth,"locus YNR030W, strain Alg12, hits give low values",0.803 (active)
same,normalized growth,"locus YPL055C, strain LGE1, hits give low values",0.666 (active)
same,normalized growth,"locus YPL241C, strain CIN2, hits give low values",0.68 (active)
same,normalized growth,"locus YPR135W, strain CTF4, hits give low values",0.528 (active)
CSc1c(C#N)c(-c2ccc(Cl)cc2)nn1C(=O)c1ccccc1Cl,normalized growth,"locus YAR019C, strain CDC15, hits give low values",0.966
same,normalized growth,"locus YBL105C, strain PKC1, hits give low values",0.95
same,normalized growth,"locus YBR135W, strain CKS1, hits give low values",0.957
same,normalized growth,"locus YBR136W, strain MEC1, hits give low values",0.951
same,normalized growth,"locus YBR160W, strain CDC28, hits give low values",0.951
same,normalized growth,"locus YDL017W, strain CDC7, hits give low values",0.946
same,normalized growth,"locus YDL028C, strain MPS1, hits give low values",0.951
same,normalized growth,[1],0.94
same,normalized growth,"locus YDL108W, strain KIN28, hits give low values",0.954
same,normalized growth,"locus YDL132W, strain cdc53, hits give low values",0.948
same,normalized growth,"locus YDL214C, strain PRR2, hits give low values",0.964
same,normalized growth,"locus YDR052C, strain DBF4, hits give low values",0.957
same,normalized growth,"locus YDR054C, strain cdc34, hits give low values",0.941
same,normalized growth,"locus YDR226W, strain ADK1, hits give low values",0.933
same,normalized growth,"locus YDR477W, strain SNF1, hits give low values",0.938
same,normalized growth,"locus YER123W, strain YCK3, hits give low values",0.946
same,normalized growth,"locus YER133W, strain GLC7, hits give low values",0.962
same,normalized growth,"locus YFL009W, strain cdc4, hits give low values",0.951
same,normalized growth,"locus YFL029C, strain CAK1, hits give low values",0.958
same,normalized growth,"locus YFR003C, strain YPI1, hits give low values",0.954
same,normalized growth,"locus YFR019W, strain FAB1, hits give low values",1
same,normalized growth,"locus YFR028C, strain CDC14, hits give low values",0.948
same,normalized growth,"locus YGR040W, strain KSS1, hits give low values",0.931
same,normalized growth,"locus YGR052W, strain FMP48, hits give low values",0.97
same,normalized growth,"locus YGR092W, strain DBF2, hits give low values",0.895
same,normalized growth,[2],1.03
same,normalized growth,"locus YHR079C, strain IRE1, hits give low values",1.03
same,normalized growth,"locus YHR082C, strain KSP1, hits give low values",1.01
same,normalized growth,"locus YHR205W, strain SCH9, hits give low values",0.872
same,normalized growth,"locus YIL147C, strain SLN1, hits give low values",0.949
same,normalized growth,"locus YJL095W, strain BCK1, hits give low values",0.9
same,normalized growth,"locus YJL128C, strain PBS2, hits give low values",0.921
same,normalized growth,"locus YJL157C, strain FAR1, hits give low values",0.965
same,normalized growth,"locus YJR016C, strain ILV3, hits give low values",0.945
same,normalized growth,"locus YJR066W, strain TOR1 (second series), hits give low values",0.946
same,normalized growth,"locus YJR066W, strain TOR1, hits give low values",1
same,normalized growth,"locus YKL048C, strain ELM1, hits give low values",0.981
same,normalized growth,"locus YKL067W, strain YNK1, hits give low values",0.969
same,normalized growth,"locus YKL101W, strain HSL1, hits give low values",0.933
same,normalized growth,"locus YKL193C, strain SDS22, hits give low values",0.957
same,normalized growth,"locus YKL203C, strain TOR2, hits give low values",1.06
same,normalized growth,"locus YLR113W, strain HOG1, hits give low values",0.76 (active)
same,normalized growth,"locus YLR133W, strain CKI1, hits give low values",0.969
same,normalized growth,"locus YLR403W, strain SFP1, hits give low values",0.889
same,normalized growth,"locus YML070W, strain DAK1, hits give low values",0.948
same,normalized growth,"locus YMR001C, strain CDC5, hits give low values",0.957
same,normalized growth,"locus YMR205C, strain PFK2 (second series), hits give low values",0.969
same,normalized growth,"locus YMR277W, strain FCP1, hits give low values",0.966
same,normalized growth,"locus YNL006W, strain LST8, hits give low values",0.975
same,normalized growth,"locus YNL020C, strain ARK1, hits give low values",0.958
same,normalized growth,"locus YNL161W, strain CBK1, hits give low values",0.958
same,normalized growth,"locus YNL183C, strain NPR1, hits give low values",0.969
same,normalized growth,"locus YNL207W, strain RIO2, hits give low values",0.938
same,normalized growth,"locus YNL222W, strain SSU72, hits give low values",0.963
same,normalized growth,"locus YNL307C, strain MCK1 (second series), hits give low values",0.921
same,normalized growth,"locus YOL078W, strain AVO1, hits give low values",0.958
same,normalized growth,"locus YOL136C, strain PFK27, hits give low values",0.936
same,normalized growth,"locus YOR061W, strain CKA2, hits give low values",0.975
same,normalized growth,"locus YOR119C, strain RIO1, hits give low values",1.01
same,normalized growth,"locus YOR231W, strain MKK1, hits give low values",0.917
same,normalized growth,"locus YOR329C, strain SCD5, hits give low values",0.956
same,normalized growth,"locus YPL031C, strain PHO85, hits give low values",0.934
same,normalized growth,"locus YPL153C, strain RAD53, hits give low values",0.936
same,normalized growth,"locus YPL204W, strain HRR25, hits give low values",0.942
same,normalized growth,"locus YPL209C, strain IPL1, hits give low values",0.958
same,normalized growth,"locus YPL256C, strain CLN2, hits give low values",1.07
same,normalized growth,"locus YPR025C, strain CCL1, hits give low values",0.958
same,normalized growth,"locus YPR106W, strain ISR1, hits give low values",0.939
same,normalized growth,"locus YPR111W, strain DBF20, hits give low values",0.947
same,normalized growth,"strain NNK1, hits give low values",0.959
same,normalized growth,"strain TSCII, hits give low values",0.958
